The results in this text go back to PubChem BioAssay AID493240 (Broad Institute, 2011).

In all, about 1,300 compounds went through this assay and about 270 (21%) were called active. No rule for the calls is given here. The list is a sample of the results. Where a call stands in place of a potency, no number is given. Potency and affinity values are given separately.

This assay is described as follows: cytotoxicity in parental SK-MEL-5 melanoma cells – cell-based, CellTiter-Glo, cherry-picked, set 3, orthogonal assay for MITF inhibitor project, dose response (AID 493240). Particulars: SK-MEL-5 viability, ATP luminescence (CellTiter-Glo), 24 h; series mostly up to 35 µM. (In general: Cellular ATP, detected with luciferase, serves as a proxy for viable cell number.)
As to `CCOCCCNC(=O)/C(C#N)=C/c1ccc([N+](=O)[O-])o1`, the result was inactive.
The value for `CC1CC(C)CN(C(=O)/C=C/c2ccc([N+](=O)[O-])s2)C1` (configuration not stated) was “inactive”.
Regarding `CCNC(=O)CC1C(=O)N(c2ccc(F)cc2)C(=O)N1CCc1ccc(OC)cc1` (configuration not stated), the result was inactive.
`COc1ccc(C(=O)C(CN2CCCC2)c2ccccc2)cc1` (configuration not stated): the outcome was inactive.
As to `COc1ccc(C(=O)C(CN2CCOCC2)c2ccccc2)cc1` (configuration not stated), the result was inactive.
With `COc1ccc(C(=O)CCNc2ccc(F)cc2)cc1`, the result was inactive.
The value for `CC(C)(C)c1ccc(-c2cc(N)n[nH]2)cc1` was “inactive”; that for `O=C(Nc1ccc(Cl)cc1)C1C2CCCCC21` (configuration not stated) was “inactive”.
With `CCOC(=O)N1C(=O)[C@@](CC)(c2ccccc2)N1C(=O)OCC`, the outcome was inactive.
Regarding `O=S1(=O)CCC(NC(=S)SCc2ccccc2Br)C1` (configuration not stated), the result was inactive.
Consider `O=C(CSCC(=O)Nc1ccccc1)N/N=C/c1c(O)ccc2ccccc12`, for which the result was inactive.
In the case of `CCOC(=O)c1cn2nc(Oc3ccccc3)ccc2n1` it was “inactive”; in that of `COc1ccc(/C=C2\SC(=S)N(CCCC(=O)NNC(=O)c3ccccc3O)C2=O)cc1`, “inactive”.
On to `CN(C)CCNc1ccc2nnn3c4ccc(O)cc4c(=O)c1c23`, for which the result was inactive.
In the case of `O=C(Nc1ccccc1Cl)Nc1cccc2cccnc12`, the result was inactive.
As to `COc1ccc2oc(=N)c(C(=O)Nc3ccccc3Cl)cc2c1`, the outcome was inactive.
Take `Cc1cc(C(=O)Nc2cccc(C(=O)O)c2)oc1C`: the outcome was inactive.
For `CCSc1nc2c(cnn2-c2ccccc2)c(=O)n1N`, the outcome was inactive.
Consider `O=C(O)c1cccc(N/N=C/c2ccc(OC(F)(F)F)cc2)c1`, for which the result was inactive.
For the molecule `COc1cc(C2C(C#N)=C(N)Oc3cc4c(cc32)OCO4)cc(OC)c1OC` (configuration not stated), the result was inactive.
As for `Clc1ccc(-c2c[n+](Cc3cccc(Cl)c3)c3n2CCC3)cc1`, the outcome was inactive.
The value for `O=C(C[n+]1cc(-c2ccc(F)cc2)n2c1CCC2)c1cccs1` was “inactive”; that for `Nc1ccc(-c2nc3c(Cl)cc(N)cc3[nH]2)cc1` was “inactive”.
Turning to `C=CCSC(=S)NC1CCS(=O)(=O)C1` (configuration not stated), the outcome was inactive.
Turning to `C/C(=N\NC(=O)C(C)Oc1ccc([N+](=O)[O-])cc1)c1ccccn1` (configuration not stated), the outcome was inactive.
For `O=C(/C=C/c1ccc([N+](=O)[O-])s1)N1CCCC1`, the outcome was inactive.
On to `COc1ccc(NC(=O)c2cc(F)cc(F)c2)cc1Cl`, for which the outcome was inactive.
For `COc1ccc(C(=O)Nc2ccc3ccccc3c2)cc1OC`, the outcome was inactive.
On to `COc1ccc(NC(=O)c2scc(S(=O)(=O)C(C)C)c2N)cc1`, for which the outcome was inactive.
The value for `O=C(/C=C/c1ccccc1)Nc1cccc(C(=O)O)c1` was “inactive”.
Take `O=C(Nc1ccccc1F)c1ccc2c(c1)OCO2`: the result was inactive.
As for `Cc1cccc(OCC(=O)Nc2cccc(O)c2)c1`, the outcome was inactive.
In the case of `CC1(C)Cc2c(sc(NC(=O)Nc3ccccc3)c2C(N)=O)CO1` it was “inactive”; in that of `COc1cccc(/C=N/Nc2nc3ccccc3[nH]2)c1OC`, “inactive”.
For the molecule `O=C(Nc1ccc(-c2cn3c(n2)SCC3)cc1)c1ccco1`, the result was inactive.
As for `NNC(=O)c1cc2ccccc2cc1O`, the outcome was inactive.
In the case of `CN(CC(=O)N1CCCCCC1)S(=O)(=O)c1ccccc1` it was “inactive”; in that of `COC(=O)C1=C(CN2CCCc3ccccc32)NC(=O)NC1c1ccc(F)cc1` (configuration not stated), “inactive”.
Consider `O=Cc1ccc(N2Cc3ccccc3C2)cc1`, for which the result was inactive.
Turning to `Cc1ccc(C(=O)c2coc3ccc(O)c(Cl)c23)cc1`, the result was inactive.
The value for `COCc1cc(C)nc2sc(C(=O)Nc3cccc(OC)c3)c(N)c12` was “inactive”; that for `COc1ccc(CNC(=O)CN2C(=O)C3C4C=CC(C4)C3C2=O)cc1` (configuration not stated) was “inactive”; that for `CN(C)CC1CC/C(=C\c2ccc(O)cc2)C1=O` (configuration not stated) was “inactive”.
Turning to `Cc1cc(NC(=O)c2ccc(Cl)cc2Cl)no1`, the result was inactive.
Regarding `N/C(=N\OC(=O)c1ccncc1)c1cccc([N+](=O)[O-])c1`, the result was inactive.
The value for `O=[N+]([O-])/C=C\c1ccc(N2CCOCC2)cc1` was “inactive”.
Regarding `COc1cccc2sc(N3CCN(C(=O)c4ccc([N+](=O)[O-])o4)CC3)nc12`, the outcome was inactive.
As for `Oc1c(Cl)cc(Cl)cc1/C=N/Nc1ncc(Br)cn1`, the result was inactive.
With `O=C(Cc1cccs1)NCc1ccc(Cl)cc1Cl`, the outcome was inactive.
As to `c1ccc(OCc2nc3ccccc3[nH]2)cc1`, the result was inactive.
In the case of `CC(=O)c1c(C)[nH]c(C(=O)Nc2ccc(C)c(C)c2)c1C` it was “inactive”; in that of `BrC(=C\c1ccccc1)/C=N/n1cnnc1`, “inactive”.
Turning to `Nc1nc2ccccc2n1/N=C/c1ccc(-c2ccccc2)o1`, the outcome was inactive.
In the case of `CN(C(=O)/C=C/c1ccc([N+](=O)[O-])s1)c1ccccc1`, the outcome was inactive.
On to `Cc1cc2ncn(/N=C/c3ccc([N+](=O)[O-])o3)c2cc1C`, for which the outcome was inactive.
For `O=[N+]([O-])c1ccc(/C=N/n2c(CO)nc3ccccc32)s1`, the result was inactive.
Regarding `Cc1ccc(C)c(-n2c3nc(=O)[nH]c(=O)c-3cc3cc([N+](=O)[O-])ccc32)c1`, the outcome was inactive.
Take `O=C(Nc1ccc(F)c(Cl)c1)c1ccc2c(c1)OCO2`: the outcome was inactive.
As for `COc1ccccc1N1CCN(/N=C\c2ccccc2)CC1`, the result was inactive.
Turning to `CC(C)(C)N=Cc1cc(-c2ccccc2)sc1O`, the result was inactive.
Regarding `N#Cc1ccc(-c2cccnc2)nc1SCC(=O)c1ccccc1`, the outcome was inactive.
For `COc1ccc(C(=O)Nc2nc3ccc(OC)cc3s2)cc1`, the result was inactive.
In the case of `CC(=C/c1ccco1)/C=N/N1CCN(c2ccccc2)CC1`, the outcome was inactive.
The value for `CCCN(CC(=O)Nc1ccccc1C)C(=O)CCl` was “inactive”.
In the case of `Cc1nc(-c2ccccn2)sc1C(=O)Nc1ccc(F)cc1F` it was “inactive”.
The value for `COc1ccc(N/C=C\C(=O)c2ccc3ccccc3c2)cc1` was “inactive”; that for `CC(=O)Nc1cccc2c1Cc1ccccc1-2` was “inactive”.
As to `Cc1c(NC(=O)c2ccc([N+](=O)[O-])o2)cccc1-c1nc2ncccc2o1`, the result was inactive.
For `CCN(CC)S(=O)(=O)c1cccc(C(=O)N/N=C(\C)c2ccc(O)cc2O)c1`, the result was inactive.
In the case of `CCCCCCN1C=CC(=C2C(=O)c3ccccc3C2=O)C=C1`, the outcome was inactive.
As to `CC(C)CC(=O)NC(c1cccs1)c1ccc2cccnc2c1O` (configuration not stated), the result was inactive.
In the case of `O=C(/C=C/c1ccccc1Cl)NC1CCCCC1` it was “inactive”; in that of `COCCN(C(=O)CCl)C(C(=O)NC1CCCCC1)c1ccccc1C` (configuration not stated), “inactive”.
Turning to `COc1ccc(/C=C/C(=O)NC(=S)N2CCN(c3ccccc3OC)CC2)cc1`, the result was inactive.
For `COCCn1c(C)cc(C(=O)CSc2nnc(C)s2)c1C`, the result was inactive.
Regarding `c1ccc(CSc2nnc(-c3ccco3)n2Cc2ccco2)cc1`, the result was inactive.
On to `N#Cc1c(NC(=O)CSc2ncn[nH]2)sc2c1CCCC2`, for which the result was inactive.
As for `COc1ccc(-c2cc(-c3ccc(OC)c(OC)c3)n[nH]2)c(O)c1`, the result was inactive.
For the molecule `CCCC1=Nc2cc(C(=O)NCCN3CCCC3)ccc2Sc2ccccc21`, the outcome was inactive.
`N#CC(C#N)=C1C=CC=CN1/C(=C\c1ccco1)C(=O)c1ccc(Cl)cc1`: the result was inactive.
Consider `O=C(Nc1ccc2c(c1)OCCO2)c1coc2ccccc2c1=O`, for which the outcome was inactive.
Turning to `O=C(NCc1ccccc1)NC1(C(=O)Nc2ccc3c(c2)OCCO3)CCCCC1`, the outcome was inactive.
For `CCOC(=O)/C=c1\s/c(=C\c2ccc3cc(OC)ccc3c2)c(=O)n1CC(=O)NCC1CCCO1` (configuration not stated), the outcome was inactive.
Turning to `COc1ccc(/C=N/NC(=O)Cc2cccs2)cc1`, the result was inactive.
In the case of `COc1ccc(N(CC(=O)NCC2CCCO2)S(=O)(=O)c2ccccc2)cc1OC` (configuration not stated) it was “inactive”; in that of `CC(C)(C)C(=O)Cn1ncc(Br)c(Br)c1=O`, “inactive”; in that of `Cc1ccc2c(C(=O)CCl)c(C)[nH]c2c1`, “inactive”.
As for `Cn1cc(C(=O)CCl)c2ccccc21`, the outcome was inactive.
As for `COc1ccccc1N1C(=O)N(C(C)=O)C2C1Nc1ccccc1N2C` (configuration not stated), the outcome was inactive.
Regarding `Cc1cccc(OCc2nc3ccccc3n2C)c1`, the result was inactive.
On to `Cc1nc(NC(=O)C2CC2)sc1C(=O)Nc1ccccc1Cl`, for which the result was inactive.
The value for `O=C(CC(=O)c1ccccc1)Nc1ccccc1` was “inactive”.
In the case of `CCOc1ccc(N=C(C)C2=C(O)c3ccccc3C2=O)cc1` it was “inactive”.
For the molecule `CCCCOC(=O)Nc1ccc2c(C)cc(=O)oc2c1`, the result was inactive.
As to `COc1ccc(S(=O)NC2CCCCC2)c(OC)c1C` (configuration not stated), the result was inactive.
In the case of `COc1cc(CN2CCC(Cc3ccccc3)CC2)cc(OC)c1OC`, the outcome was inactive.
In the case of `CCOC(=O)C1(Cc2cccc(OC)c2)CCCN(C(=O)CSC)C1` (configuration not stated) it was “inactive”; in that of `CC(C)(C)c1ccc(C(=O)N2CCCCCC2=O)cc1`, “inactive”.
In the case of `C=CC[n+]1c(-c2ccc(C)cc2)csc1Nc1ccc(NC(C)=O)cc1` it was “inactive”; in that of `CC(C)(C)c1ccc(OCCCNCc2ccccc2)cc1`, “inactive”; in that of `O=C1c2ccccc2C(=O)N1CCOc1ccccc1`, “inactive”.
Regarding `CCOC(=O)c1cc(-c2ccc(OC)cc2)n[nH]1`, the outcome was inactive.
Turning to `COc1ccc(C(=O)Nc2ccc(C)cn2)c(OC)c1`, the result was inactive.
Take `O=C(N/N=C/c1ccccn1)c1cc([N+](=O)[O-])cc([N+](=O)[O-])c1`: the result was inactive.
The value for `COc1ccc(C(C(=O)NC2CCCCC2)N(C(=O)CCl)c2ccc(OC)cc2)cc1` (configuration not stated) was “inactive”; that for `COc1ccc(N(C(=O)CCl)C(C(=O)NC2CCCCC2)c2cccnc2)cc1` (configuration not stated) was “inactive”; that for `CCn1c(C)cc(C(=O)CN2C(=O)c3ccccc3S2(=O)=O)c1C` was “inactive”.
As to `O=C1c2ccccc2S(=O)(=O)N1Cc1nc2ccccc2s1`, the result was inactive.
As to `CCCC(=O)NC(c1ccc(OC)c(OC)c1)c1cc(Cl)c2cccnc2c1O` (configuration not stated), the result was inactive.
On to `O=C(Nc1nc(-c2ccccn2)cs1)c1ccc(F)c(S(=O)(=O)N2CCOCC2)c1`, for which the result was inactive.
On to `Cn1cc([N+](=O)[O-])c(C(=O)Nc2nc(-c3ccc(Cl)cc3)cs2)n1`, for which the outcome was inactive.
Take `CC1CCCCC1NC(=O)/C(C#N)=C/C=C/c1ccccc1[N+](=O)[O-]` (configuration not stated): the result was inactive.
As for `OCC1OC(n2cnc3c(NCc4ccco4)ncnc32)C(O)C1O` (configuration not stated), the result was inactive.
Regarding `COc1cccc(/C=N/NC(=O)CN2CC(c3ccccc3)CC2=O)c1OC` (configuration not stated), the outcome was inactive.
Consider `CCN1CCc2c(sc(NC(=O)c3ccc(S(=O)(=O)N4CCCCCC4)cc3)c2C(=O)NC)C1`, for which the outcome was inactive.
As to `Cc1scc(C(=O)N/N=C/c2ccc([N+](=O)[O-])o2)c1C`, the outcome was inactive.
In the case of `O=[N+]([O-])c1ccc(Sc2cc[n+]([O-])c3ccccc23)c([N+](=O)[O-])c1`, the outcome was inactive.
